Experimental data from PubChem BioAssay AID492973 (The Scripps Research Institute Molecular Screening Center, 2010).
The source made the active and inactive calls.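 How the source made its calls: active means inhibition above 50% of the enzyme in parasite cell lysate; inactive means the rest.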

Assay: PfM17LAP inhibitors in parasite extract, late-stage follow-up, cell lysate, fluorescence, Plasmodium falciparum lysate, powder samples (AID 492973)
Conditions: P. falciparum cell lysate, H-Leu-NHMec fluorescence; at 5 µM; stronger effect = higher value

inhibition, inactive:
Cc1ccc(-n2c(C)cc(C(=O)COC(=O)c3ccc[nH]c3=O)c2C)cc1 43%, C=CCn1c(SCC(=O)Nc2cccc3ccccc23)nc(O)c(CC)c1=O 31%, CCOc1ccc(NC(=O)Nc2ccc3nccnc3c2)cc1 25%, S=c1nc(-c2cccc(Cl)c2)[nH][nH]1 22%, CCOC(=O)c1c(-c2ccc(C)cc2)csc1NC(=O)[C@H]1CC=CC[C@H]1C(=O)O 48%, COc1ccc(C(C)(C)C)cc1NC(=O)[C@H]1CC=CC[C@H]1C(=O)O 40%, CCOc1ccc(NC(=O)Nc2cccs2)cc1 48%, CCc1ccc(NC(=O)[C@H]2CC=CC[C@H]2C(=O)O)cc1 22%

inhibition, active:
CCc1cc2ccc(C)cc2nc1SCC(=O)Nc1cc(OC)c(OC)cc1C(=O)O 69%, COc1cc(NC(=O)CSc2nc3cc(C)ccc3cc2C)c(C(=O)O)cc1OC 64%, CCc1cc2ccccc2nc1SCC(=O)Nc1cc(OC)c(OC)cc1C(=O)O 68%, O=C(CSc1nnc(Nc2ccccc2)s1)NN1C(=O)NC2(CCCCC2)C1=O 57%, CCN(CC)c1ccc(NC(=O)CSc2nc(C)cc(=O)[nH]2)cc1 52%, COc1cc(NC(=O)CSc2nnc3c(C)cc4cc(C)cc(C)c4n23)c(C(=O)O)cc1OC 55%, Cc1ccc(-n2c(C)cc(C(=O)COC(=O)c3ccc[nH]c3=O)c2C)cc1C 54%, COC(=O)c1c(-c2cc(C)ccc2C)csc1NC(=O)[C@@H]1CC=CC[C@@H]1C(=O)O 64%
